According to PubChem BioAssay (Tox21):
A number with no mark means an inactive call. Inconclusive results are not listed. Entries that show only a call come without a potency. Calls of active or inactive are those of the source. Unless noted, the call rests on the fitted dose curve; in most records, active means well fitted curve in the direction sought with a large enough effect in the repeat runs; inconclusive means weak or mixed curves; inactive means no such curve, though single readings can be large; an effect the other way counts as inactive or inconclusive.

Experiments:
[1] = A CellTox Green Cytotoxicity Assay to monitor cytotoxicity in HepG2 cells - 8 hour (AID 1224890); further: nearly all actives have a fitted effect of over 45% in size; further: potency means the concentration at half of the fitted maximal effect
Summary of the method: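 Real-time cytotoxicity: fluorescence of a cell-impermeant cyanine dye binding DNA of dead HepG2 cells, measured repeatedly (0–40 h) during compound exposure at 37 C. Cells seeded 600/well with reagent, dosed after 5 h.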

[2] = qHTS assay to identify small molecule antagonists of the androgen receptor (AR) signaling pathway using the MDA cell line in the presence of 0.5 nM R1881 - cell viability counter screen (AID 1259242); further: nearly all actives have a fitted effect of over 45% in size
Summary of the method: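 Live-cell protease activity was measured by CellTiter-Fluor fluorescence after 30 min. Before that, MDA-kb2 MMTV-luciferase cells had 16 hr at 37C without CO2, exposed to test compounds and 0.5 nM R1881 final.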

[3] = qHTS assay to identify small molecule HDAC inhibitors (AID 1259364); further: nearly all actives have a fitted effect of over 45% in size; further: potency means the concentration at half of the fitted maximal effect
Summary of the method: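 Luminescence read after 30 min room-temperature HDAC-Glo incubation measures cellular class I/II HDAC activity. Compounds were applied for 2 hr at 37 C to HCT-116 wild-type cells seeded the day before.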

[4] = qHTS assay to identify small molecule HDAC inhibitors - cell viability counter screen (AID 1259365); further: series mostly up to about 92 µM; nearly all actives have a fitted effect of over 50% in size
Summary of the method: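 Luminescence from CellTiter-Glo, developed 30min at room temperature, reports viability of wild-type HCT-116 cells treated 2hr with compounds at 37 C and 5% CO2 after overnight plating.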

[5] = qHTS assay to identify small molecule agonists of the sonic hedgehog signaling (Shh) pathway - cell viability counter screen (AID 1259366); further: nearly all actives have a fitted effect of over 50% in size
Summary of the method: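 Cytotoxicity counter screen run in the same wells as the Shh reporter assay. NIH/3T3 cells carrying a Gli1 response element–driven luciferase were treated with DMSO-dissolved compounds for 24hr, and live-cell protease activity was measured with CellTiter-Fluor.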

[6] = qHTS assay to identify small molecule antagonists of the sonic hedgehog signaling (Shh) pathway - cell viability counter screen (AID 1259367); further: nearly all actives have a fitted effect of over 55% in size
Summary of the method: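 Viability was read by CellTiter-Fluor fluorescence in the same wells, reagent added 23 hr into compound treatment and incubated 1 hr at 37C. The 3T3 Gli1-Luc reporter cells (2,000/well) received conditioned medium after compound and ran 24 hr.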

[7] = qHTS assay to identify small molecule agonists of the sonic hedgehog signaling (Shh) pathway (AID 1259368; calls by dose curve; further: nearly all actives have a fitted effect of over 15% in size; further: potency means the concentration at half of the fitted maximal effect)
Summary of the method: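 Luminescence was read after 30 min at room temperature with luciferase reagent. Before that, 3T3Gli1-Luc cells (NIH/3T3 clone, stable Gli1-Luc reporter; 2,000/well) were exposed to compounds for 24 hr at 37C, 5% CO2, compounds being added 4 hr post-plating.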

[8] = qHTS assay to identify small molecule antagonists of the sonic hedgehog signaling (Shh) pathway (AID 1259369; calls by dose curve; further: nearly all actives have a fitted effect of over 45% in size)
Summary of the method: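 Antagonist mode: compound added to 3T3 Gli1-Luc cells followed by conditioned-medium stimulation, 24 h at 37 C, 5% CO2. Inhibition taken as loss of Gli1-driven luciferase luminescence.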

[9] = qHTS assay to identify small molecule agonists of the androgen receptor (AR) signaling pathway in the presence of an antagonist - cell viability counter screen (AID 1259379); further: nearly all actives have a fitted effect of over 25% in size; further: potency means the concentration at half of the fitted maximal effect
Summary of the method: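 Cytotoxicity counter-screen run in the same wells as the nilutamide-challenged (3.0 µM final) AR agonist assay in MDA-kb2 cells. Compounds tested at 15 concentrations for 16 h, 37 °C without CO2; CellTiter-Fluor fluorescence read.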

[10] = qHTS assay to identify small molecule agonists of the estrogen receptor beta (ER-beta) signaling pathway - cell viability counter screen (AID 1259380); further: nearly all actives have a fitted effect of over 30% in size; further: potency means the concentration at half of the fitted maximal effect
Summary of the method: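 Cell viability counter screen: CellTiter-Glo luminescence (30 min, room temperature) measured in the same wells as the beta-lactamase readout, after 16 hr compound exposure at 37C of ER-beta-bla HEK293T cells in 2% charcoal-stripped FBS medium.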

[11] = qHTS assay to identify small molecule antagonists of the estrogen receptor beta (ER-beta) signaling pathway - cell viability counter screen (AID 1259382); further: nearly all actives have a fitted effect of over 55% in size; further: potency means the concentration at half of the fitted maximal effect
Summary of the method: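 Cytotoxicity was measured in the same wells by CellTiter-Glo luminescence after 30 min at room temperature. Cells were ER-beta-bla HEK293T in charcoal-stripped serum, given compound together with 1 nM E2 and incubated 16 h at 37C.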

[12] = qHTS assay to identify small molecule agonists or antagonists of the thyroid stimulating hormone receptor (TSHR) signaling pathway - wild type cell line counter screen (AID 1259384; calls by dose curve)
Summary of the method: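 Counter screen in untransfected Hek293: compounds (15-point titration, triplicate) plus phosphodiesterase inhibitor Ro20-1724 added after 18 h plating; 30 min RT. Intracellular cAMP via competitive d2/cryptate immunoassay, 1 h incubation.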

[13] = molecular target: Estrogen receptor (Homo sapiens) (UniProt P03372); test: qHTS assay to identify small molecule antagonists of the estrogen receptor alpha (ER-alpha) signaling pathway using the BG1 cell line in the presence of 0.1 nM 17-beta-estradiol (AID 1259244); further: nearly all actives have a fitted effect of over 50% in size
Summary of the method: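 Luciferase luminescence (ONE-Glo, 30 min at room temperature) was read after 22 hr at 37C exposure to compounds plus 17beta-estradiol at 0.1 nM final. Cells were VM7Luc4E2 with endogenous ER-alpha and an ERE-driven luciferase, pre-cultured 5 days in hormone-depleted medium.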

[14] = molecular target: Estrogen receptor (Homo sapiens) (UniProt P03372); test: qHTS assay to identify small molecule agonists of the estrogen receptor alpha (ER-alpha) signaling pathway in the presence of an antagonist (AID 1259383; calls by dose curve; further: nearly all actives have a fitted effect of over 15% in size; further: potency means the concentration at half of the fitted maximal effect; on activation: top concentration of the series differs between compounds)
Summary of the method: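 Agonist-mode confirmation run in the presence of 10.0nM (final) ICI-182,780 antagonist. The reporter was ERE-driven luciferase in VM7Luc4E2 cells, grown in charcoal-stripped serum. Cells were exposed to 15-concentration compound series for 22hr, then ONE-Glo luminescence was read.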

[15] = molecular target: Estrogen receptor beta (Homo sapiens) (UniProt Q92731); test: qHTS assay to identify small molecule agonists of the estrogen receptor beta (ER-beta) signaling pathway (AID 1259377; active means well fitted activation curve with a large enough effect in the signal ratio in the repeat runs, not every such curve was filed as active; the % refers to the signal ratio; further: potency means the concentration at half of the fitted maximal effect)
Summary of the method: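 HEK293T ER-beta-UAS-bla; 2% charcoal-stripped FBS; cells pre-incubated 6 hr, compound 16 hr, 37C/5% CO2; LiveBLAzer B/G FRET substrate 2 h RT; fluorescence intensity read.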

[16] = molecular target: Estrogen receptor beta (Homo sapiens) (UniProt Q92731); test: qHTS assay to identify small molecule antagonists of the estrogen receptor beta (ER-beta) signaling pathway (AID 1259378; active means well fitted inhibition curve with a large enough effect in the signal ratio in the repeat runs, not every such curve was filed as active; the % refers to the signal ratio; further: potency means the concentration at half of the fitted maximal effect)
Summary of the method: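 Antagonist mode: compounds added to beta-lactamase reporter HEK293T ER-beta-UAS cells stimulated with E2 (1nM final), 16 hr at 37C. LiveBLAzer B/G FRET substrate, 2 hours room temperature, fluorescence read-out.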

[17] = qHTS assay to identify small molecule antagonists of the estrogen receptor alpha (ER-alpha) signaling pathway using the BG1 cell line in the presence of 0.1 nM 17-beta-estradiol - cell viability counter screen (AID 1259241); further: nearly all actives have a fitted effect of over 40% in size
Summary of the method: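 VM7Luc4E2, 4,000 cells/well, phenol red-free medium + 10% charcoal-stripped FBS; 24 hr plating; cpd + 0.1 nM E2 final, 22 hr 37C/5% CO2; CellTiter-Fluor 30 min, fluorescence.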

[18] = qHTS assay to identify small molecule phospholipidosis (PLD) inducers (AID 1259344; active means well fitted curve in the direction sought with a large enough effect; an effect the other way counts as inactive or inconclusive)
Summary of the method: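 Phospholipid accumulation was scored by imaging: fixed, Hoechst-counterstained HepG2 cells stained with LipidTOX Red after 24 h compound exposure at 37 C. Read-outs were pit count and pit intensity per well or per cell, with amiodarone and DMSO controls.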

[19] = molecular target: Androgen receptor (Homo sapiens) (UniProt P10275); test: qHTS assay to identify small molecule agonists of the androgen receptor (AR) signaling pathway in the presence of an antagonist (AID 1259381; calls by dose curve; further: nearly all actives have a fitted effect of over 15% in size; further: potency means the concentration at half of the fitted maximal effect)
Summary of the method: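 Agonist-mode confirmation run against 3.0 uM final nilutamide: compounds titrated at 15 concentrations onto MDA-kb2 MMTV-luciferase reporter cells. Luminescence measured with ONE-Glo following 16 hr incubation, 37C, 0% CO2.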

[20] = molecular target: Androgen receptor (Homo sapiens) (UniProt P10275); test: qHTS assay to identify small molecule antagonists of the androgen receptor (AR) signaling pathway using the MDA cell line in the presence of 0.5 nM R1881 (AID 1259243); further: nearly all actives have a fitted effect of over 50% in size
Summary of the method: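 Luminescent reporter readout (ONE-Glo, 30 min, room temperature) after 16 hr co-treatment of MDA-kb2 cells with test compounds and 0.5 nM R1881 final, at 37C without CO2. The MMTV-driven luciferase responds to both AR and GR.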

Sequence of Estrogen receptor (Homo sapiens) (P03372 whole entry, looked up): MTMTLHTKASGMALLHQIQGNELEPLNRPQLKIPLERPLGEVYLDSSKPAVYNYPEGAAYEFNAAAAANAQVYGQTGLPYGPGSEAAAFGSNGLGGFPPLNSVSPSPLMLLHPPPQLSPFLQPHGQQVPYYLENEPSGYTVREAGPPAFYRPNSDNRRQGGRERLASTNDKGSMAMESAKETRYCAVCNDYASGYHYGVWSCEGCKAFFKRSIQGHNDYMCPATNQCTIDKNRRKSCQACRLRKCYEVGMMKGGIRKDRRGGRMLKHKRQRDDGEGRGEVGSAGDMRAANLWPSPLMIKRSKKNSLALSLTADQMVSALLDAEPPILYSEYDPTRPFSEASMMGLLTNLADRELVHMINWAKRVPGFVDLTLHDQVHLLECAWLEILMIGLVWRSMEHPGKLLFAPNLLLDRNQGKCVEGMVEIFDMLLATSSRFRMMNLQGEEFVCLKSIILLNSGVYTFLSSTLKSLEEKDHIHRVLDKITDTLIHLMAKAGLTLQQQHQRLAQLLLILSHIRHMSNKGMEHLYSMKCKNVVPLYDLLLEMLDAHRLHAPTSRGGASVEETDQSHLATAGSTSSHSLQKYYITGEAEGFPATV
Sequence of Estrogen receptor beta (Homo sapiens) (Q92731 whole entry, looked up): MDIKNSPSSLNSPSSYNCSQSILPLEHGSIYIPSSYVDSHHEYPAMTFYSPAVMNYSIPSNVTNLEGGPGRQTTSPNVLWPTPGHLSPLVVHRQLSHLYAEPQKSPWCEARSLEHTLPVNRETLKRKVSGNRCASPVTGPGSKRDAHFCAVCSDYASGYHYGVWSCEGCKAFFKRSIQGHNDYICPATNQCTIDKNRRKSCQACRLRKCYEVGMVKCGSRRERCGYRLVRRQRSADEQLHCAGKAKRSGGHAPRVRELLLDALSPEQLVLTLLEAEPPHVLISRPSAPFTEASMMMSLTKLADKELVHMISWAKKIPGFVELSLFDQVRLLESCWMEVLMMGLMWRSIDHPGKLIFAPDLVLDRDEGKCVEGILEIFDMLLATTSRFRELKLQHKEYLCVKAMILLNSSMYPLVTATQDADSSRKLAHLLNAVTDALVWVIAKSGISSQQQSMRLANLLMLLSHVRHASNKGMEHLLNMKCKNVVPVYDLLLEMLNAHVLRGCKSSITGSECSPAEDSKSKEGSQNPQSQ
Sequence of Androgen receptor (Homo sapiens) (P10275 whole entry, looked up): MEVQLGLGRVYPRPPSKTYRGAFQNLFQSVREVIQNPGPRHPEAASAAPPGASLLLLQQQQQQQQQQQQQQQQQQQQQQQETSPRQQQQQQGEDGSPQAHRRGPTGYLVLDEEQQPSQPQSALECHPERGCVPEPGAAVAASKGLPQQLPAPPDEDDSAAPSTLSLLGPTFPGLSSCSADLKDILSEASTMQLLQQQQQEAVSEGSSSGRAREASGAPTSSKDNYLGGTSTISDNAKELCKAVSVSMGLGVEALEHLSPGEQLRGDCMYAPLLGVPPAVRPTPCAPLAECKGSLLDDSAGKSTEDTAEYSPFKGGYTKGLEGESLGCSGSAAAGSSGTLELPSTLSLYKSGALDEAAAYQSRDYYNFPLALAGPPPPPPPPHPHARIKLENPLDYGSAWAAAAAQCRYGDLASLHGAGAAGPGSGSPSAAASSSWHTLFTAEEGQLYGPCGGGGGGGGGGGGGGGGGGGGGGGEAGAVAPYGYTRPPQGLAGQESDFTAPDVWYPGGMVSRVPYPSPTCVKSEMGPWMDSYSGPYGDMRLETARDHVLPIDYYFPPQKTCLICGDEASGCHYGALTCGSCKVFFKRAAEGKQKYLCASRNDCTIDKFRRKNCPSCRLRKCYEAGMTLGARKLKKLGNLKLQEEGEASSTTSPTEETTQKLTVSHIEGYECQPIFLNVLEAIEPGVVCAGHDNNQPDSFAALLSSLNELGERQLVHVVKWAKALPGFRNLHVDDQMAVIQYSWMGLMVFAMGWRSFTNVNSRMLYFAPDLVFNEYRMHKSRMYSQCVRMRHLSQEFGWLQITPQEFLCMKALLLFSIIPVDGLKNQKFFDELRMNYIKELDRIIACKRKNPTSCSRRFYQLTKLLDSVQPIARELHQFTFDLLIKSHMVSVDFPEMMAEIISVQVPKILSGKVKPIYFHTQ

Row | SMILES | Potency [1] | Potency [2] | Potency [3] | outcome [4] | Potency [5] | Potency [6] | Potency [7] | Potency [8] | Potency [9] | Potency [10] | Potency [11] | outcome [12] | Potency [13] | Potency [14] | Potency [15] | Potency [16] | Potency [17] | Potency [18] | Potency [19] | Potency [20]
1 | CCCCC(CC)COCCC#N (stereo unspecified) | inactive | inactive | inactive | inactive | inactive | inactive | inactive | inactive | inactive | inactive | inactive | inactive |  |  |  |  |  |  |  | 
2 | CCCCCCC/C=C/C=O | inactive |  | inactive | inactive | inactive | inactive | inactive |  |  | inactive | inactive | inactive | inactive | inactive |  |  |  |  |  | 
3 | CC(C)=CCC/C(C)=C/C=N/O | inactive | inactive | inactive | inactive | inactive | inactive | inactive | inactive |  | inactive |  | inactive | inactive | inactive | inactive | inactive |  |  |  | 
4 | CNc1ccccc1 | inactive | inactive | inactive | inactive | inactive | inactive | inactive | inactive | inactive | inactive | inactive |  | inactive | inactive |  |  |  |  |  | 
5 | O=C(N[C@@H](Cc1ccccc1)[C@@H](O)C(=O)N1C[C@@H](O)[C@@H](O)C1)c1cc2cc(Cl)ccc2[nH]1 |  | inactive | inactive | inactive |  |  | inactive | inactive | inactive |  | inactive | inactive | inactive | inactive | inactive |  | inactive |  |  | 
6 | CC1=C(C)C(=O)C(CCCCC#CCCCC#CCO)=C(C)C1=O | inactive |  | inactive | inactive | inactive |  | inactive | inactive |  | 18.8 µM (active) | 26.6 µM (active) | inactive |  | inactive |  | 21.1 µM (active) |  | inactive |  | 
7 | CC(C(=O)O)c1ccc(/C=C2\CCCCC2=O)cc1 (stereo unspecified) | inactive | inactive |  | inactive | inactive | inactive | inactive | inactive | inactive | inactive | inactive | inactive |  |  |  |  |  | inactive |  | 
8 | CCC(=O)O[C@]1(C(=O)COC)[C@@H](C)C[C@H]2[C@@H]3CCC4=CC(=O)C=C[C@]4(C)C3(F)[C@@H](O)C[C@@]21C (stereo partly specified) | inactive |  | inactive | inactive | inactive | inactive | 13.3 µM (active) | inactive | inactive | inactive | inactive | inactive |  |  | inactive |  |  |  | 0.006 µM (active) | 
9 | CCCCCCCCCC(C)C=O (stereo unspecified) | 24.5 µM (active) | inactive | inactive | inactive | inactive | inactive | inactive | inactive | inactive | 48.6 µM (active) |  | inactive |  |  |  |  |  |  |  | 
10 | CC(=O)Oc1cccc2c1C(=O)c1c(OC(C)=O)cc(C(=O)O)cc1C2=O | inactive |  | inactive | inactive | inactive | inactive | inactive | inactive | 26.6 µM (active) | inactive | inactive | inactive |  |  |  |  |  | inactive | inactive | 
11 | CCc1ccc(C(=O)C(C)CN2CCCCC2)cc1 (stereo unspecified) | inactive | inactive | inactive | inactive | inactive | inactive | inactive | inactive | inactive | inactive | inactive | inactive |  |  |  |  |  | inactive |  | 
12 | Cc1cc(C)c(C)c(O)c1 | inactive | inactive | inactive | inactive | inactive | inactive | inactive | inactive | inactive | inactive | inactive | inactive | inactive | inactive |  |  |  |  |  | 
13 | c1ccc(CCNc2nc(-c3ccccc3)cs2)cc1 |  | inactive | 2.98 µM (active) | inactive | inactive | inactive |  | inactive | inactive |  | inactive | inactive | inactive | 0.944 µM (active) | inactive | inactive | inactive | inactive |  | 
14 | FC1(F)C(F)(F)C(F)(F)C2(F)C(F)(C1(F)F)C(F)(F)C(F)(F)C1(F)C(F)(F)C(F)(F)C(F)(F)C(F)(F)C12F (stereo unspecified) | inactive | inactive | inactive | inactive | inactive | inactive | inactive | inactive |  | inactive | inactive | inactive |  |  | inactive | inactive |  |  |  | 
15 | CC(=O)Nc1ccccc1O | inactive | inactive | inactive | inactive | inactive |  | inactive | inactive | inactive | inactive | inactive | inactive |  |  | inactive | inactive |  |  |  | 
16 | O=C1c2ccccc2C(=O)c2c1ccc(O)c2O | inactive |  | 29.8 µM (active) | inactive |  |  | inactive | inactive | 23.7 µM (active) | inactive | inactive | inactive |  |  | 7.5 µM (active) |  |  | inactive |  | 
17 | CCOc1ccc2c(c1)C(C)CC(C)(C)N2 (stereo unspecified) |  | inactive | inactive | inactive | inactive |  | inactive | inactive |  | inactive | inactive | inactive |  |  | inactive | inactive | inactive |  | inactive | inactive
18 | Nc1ncnc2c1ncn2[C@@H]1O[C@H](CO)[C@@H](O)[C@H]1O | inactive | inactive | inactive | inactive | inactive | inactive | inactive | inactive | inactive | inactive | inactive | inactive |  | inactive | inactive |  |  | inactive |  | 
